Cl transport mod – KCC2 cotransporter modulators, thallium flux, primary screen, cell-based, HEK293 KCC2, FluoZin-2 fluorescence, MLSMR; Solute carrier family 12 member 5 (Homo sapiens), Q9H2X9; KCC2 cells, thallium flux FluoZin-2 fluorescence; B-score of Tl+ flux slope (higher = more flux/activation; lower = inhibition) at 10 µM; 190,000 compounds, 2.2% hits; AID 1456, 2008;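 active = thallium flux slope and its plate-corrected score both differing from the plate sample mean at a set confidence after two filtering rounds, in either direction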;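 note: slope of fluorescence scaled to starting intensity during 10 to 20 s after thallium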
WT yeast gro inh – growth inhibition of WT strain, primary screen, mitochondrial fusion inhibitor project, WT and mutant strains, chemical genetic. inhibition, % at 10 µM. AID 1362, 2008. 190,000 compounds, 2.1% hits. mitochondrial fusion phenotypic screen; in the data active = inhibition above about 58%; tested in S. cerevisiae
m-calpain inh – inhibitors of pig calpain II, primary screen, biochemical, fluorogenic peptide substrate, 1536-well; purified calpain II, 30 min; inhibition, % at 16 µM; 220,000 compounds, 0.37% hits; AID 1236, 2008;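 active = inhibition above about 50%, limit read from the data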
ROMK primary – ROMK potassium channel modulators, primary screen, cell-based, thallium flux, MLSMR library; ATP-sensitive inward rectifier potassium channel 1 (Homo sapiens), P48048; Tet-inducible ROMK, thallium flux fluorescence; actives lie on both sides; B-score at 10 µM; 130,000 compounds, 2% hits; AID 1918, 2009;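 active = signal ratio slope over the read window, or its plate-corrected B-score, at least 3 SD from the plate mean, either direction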;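 note: B-score of the F/F0 ratio slope over 7 to 12 s after thallium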
Target sequence (P48048 whole entry, looked up): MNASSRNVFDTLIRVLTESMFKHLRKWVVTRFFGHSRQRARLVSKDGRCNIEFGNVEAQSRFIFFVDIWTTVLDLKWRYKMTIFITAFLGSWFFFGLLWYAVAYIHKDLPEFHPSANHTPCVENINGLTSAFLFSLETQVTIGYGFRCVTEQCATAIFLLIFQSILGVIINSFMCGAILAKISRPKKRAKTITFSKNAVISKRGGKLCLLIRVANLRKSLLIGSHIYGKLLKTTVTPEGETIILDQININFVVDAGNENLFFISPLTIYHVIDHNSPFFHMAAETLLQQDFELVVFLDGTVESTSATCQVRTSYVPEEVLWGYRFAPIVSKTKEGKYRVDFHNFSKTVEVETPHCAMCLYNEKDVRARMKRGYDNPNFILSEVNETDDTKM
Lmaj promast – Leishmania major promastigote growth inhibition, primary screen; Leishmania major promastigotes, resazurin fluorescence viability; inhibition, % at 10 µM; 200,000 compounds, 9% hits; AID 1063, 2008; in the data active = inhibition above about 50%;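 note: promastigotes grown with compound for 44 hours at 28 °C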
A number is an active result; i = inactive; nt = no result shown. This is a sample that favours compounds with a hit; in the whole collection about 12% have one here.

SMILES | Cl transport mod | WT yeast gro inh | m-calpain inh | ROMK primary | Lmaj promast
CCN(CCO)Cc1csc2ccc(Br)cc12 | i | i | i | i | 99
O=NN(CCc1ccncc1)c1ccc(OCc2ccccc2)cc1 | i | i | i | i | 86
Cc1ccccc1CSc1nnc(-c2ccco2)n1Cc1ccco1 | nt | i | i | i | i
O=C(CSc1nc2[nH]ncc2c(=O)[nH]1)c1ccccc1 | i | i | i | i | i
O=C(/C=C/c1ccccc1)N1CCN(S(=O)(=O)c2ccc(F)cc2)CC1 | i | i | i | i | i
CCN(CC)S(=O)(=O)c1ccc(OC)c(NC(=O)CSc2ccccc2)c1 | i | i | i | nt | 99
CCNS(=O)(=O)c1ccc2nc(NC(=O)/C=C/c3cc(OC)c(OC)c(OC)c3)sc2c1 | i | i | i | i | 51.9
COc1ccc2cc3cc(C(=O)NCc4ccco4)oc3nc2c1 | i | i | i | i | 60
Cn1c2ccccc2c2nn(-c3ccccc3)c(=O)cc21 | i | i | i | i | i
CCCCN(C)C(=O)c1nc2ccccn2c1CN1CCN(C(=O)c2cccs2)CC1 | i | i | i | i | i
COc1ccccc1NC(=S)NCc1cccnc1 | i | i | i | nt | 68
O=C(c1ccc(Cl)cc1)c1cnc(-c2ccccc2)s1 | i | i | i | nt | i
O=C1C=C(Nc2ccc(Cl)cc2)CC(c2ccccc2)C1 (stereo not drawn) | i | i | i | i | i
Cc1ccc(NC(=O)c2ccc(NCCN)c([N+](=O)[O-])c2)cc1Cl | i | i | i | i | 100
CCn1c2ccccc2c2cc(N=C3SC(CC(=O)Nc4ccccc4OC)C(=O)N3CCOC)ccc21 (stereo not drawn) | i | i | i | i | i
CCC(=O)Nc1cccc(-n2nnnc2SCC(=O)N(C(C)C)C(C)C)c1 | i | i | i | i | i
O=C1c2ccccc2C(=O)N1n1c(=O)[nH]c2ccccc2c1=O | i | i | i | nt | i
COC(=O)C1CCC(C)(C(=O)Nc2ccccc2)C1(C)C (stereo not drawn) | i | i | i | i | i
CCN(CC)c1ccc(NC(=O)c2cc(Cl)ccc2OC)cc1 | nt | i | i | i | 99
CCc1ccc(NC(=O)C(=S)NC2CCCCC2)cc1 | i | i | i | i | i
C#CCNC(=O)C1=C[C@H](c2cn(C(C)=O)c3ccccc23)[C@@H](CCCO)[C@H](OCC)O1 | i | i | i | nt | i
O=C(CNC(=O)c1ccc(F)cc1)N/N=C/c1cc(Br)ccc1OCc1ccccc1 | i | i | i | i | 95.7
Cc1cccc(-n2cnc(C(=O)NNC(=S)Nc3ccc(Cl)cc3)c2)n1 | i | i | i | i | 100
Cc1ccc2c(CC(=O)OCC(=O)Nc3ccc(Cl)cn3)coc2c1 | i | i | i | nt | 51
COc1ccc(CN2CCN(S(=O)(=O)c3ccc(NC(C)=O)cc3)CC2)cc1 | i | nt | i | nt | nt
SMILES | Cl transport mod | WT yeast gro inh | m-calpain inh | ROMK primary | Lmaj promast
O=c1c2ccccc2nc(SCc2nnc(-c3ccccc3)o2)n1-c1ccc(F)cc1F | i | i | i | nt | 77.6
Cc1nc2ccccc2c(=O)n1NC(=O)c1ccccc1Cl | i | 74 | i | nt | i
N#C/C(=C/c1cccs1)c1nc2ccccc2[nH]1 | i | i | i | nt | 85
COc1cc(OC)cc(-c2cc3nc4c(c(N5CCN(c6ncccn6)CC5)n3n2)CCCC4)c1 | i | i | i | i | 52.2
CC(=O)NC1C(c2nc3ccccc3s2)=C(c2ccccc2)C(=O)N1c1ccc(C)cc1 (stereo not drawn) | i | 68 | i | i | 97
Cc1cccc(N(C(=O)c2nsc(Cl)c2Cl)C(C(=O)NC2CCCC2)c2ccc(O)cc2)c1 (stereo not drawn) | i | i | i | i | 85
CS(=O)(=O)NN1C(=O)c2ccccc2NC1c1cccs1 (stereo not drawn) | i | i | i | i | i
CCCOc1ccc(/C(O)=C2/C(=O)C(=O)N(CCCN3CCOCC3)C2c2ccncc2)cc1 (stereo not drawn) | i | i | i | i | i
CCN(CC)S(=O)(=O)c1ccc(N2CCCC2)c(NS(=O)(=O)c2ccc(F)cc2)c1 | i | i | i | i | 60.2
Cc1ccc(-n2cccc2C(=O)NS(=O)(=O)c2ccc(C)cc2)cc1 | i | nt | i | nt | nt
NCC(O)COCCC12CC3CC(CC(C3)C1)C2 (stereo not drawn) | i | i | i | i | i
Cc1sc(N/N=C/c2cc([N+](=O)[O-])ccc2O)nc1-c1ccccc1 | i | i | i | i | i
COc1ccc2[nH]c(=O)c(CNc3cc(C)ccc3C)cc2c1 | i | nt | i | nt | nt
Cc1[nH]c2ccccc2c1C(=O)CCl | i | i | i | i | 99
COc1cc(-c2nc3ccc4ccccc4c3c3c2CCC3)ccc1O | i | 79 | i | i | i
Cc1ccnc(NC(=O)Nc2ccc3c(c2)OCO3)c1 | i | i | i | i | i

Screening data deposited in PubChem BioAssay by several laboratories.
